Screening results deposited in PubChem BioAssay by Fisher Drug Discovery Resource Center.
Shown are actives, neighbours in structure and some others; about 0.3% of the full set was active somewhere.
mcGAS inh: cyclic GMP-AMP synthase inhibitors, mouse, primary biochemical chemiluminescence | recombinant cGAS, Kinase-Glo ATP depletion luminescence | 0.15% of 160,000 active | inhibition, % at 12.5 µM | AID 1259399, 2018
NPYLR7 agonist: agonists of mosquito NPYLR7 receptor, primary screen, cell-based, Aedes aegypti, calcium fluorescence, mosquito biting behavior; activation, % at 10 µM; Aedes aegypti neuropeptide Y-like receptor 7 (NPYLR7); 0.15% of 270,000 active; HEK293T NPYLR7/Galpha15, GCaMP6s calcium fluorescence; in the data active means activation above about 40%
hcGAS inh: Primary biochemical luminescence assay for human cyclic GMP-AMP synthase inhibitors; AID 1259398, 2018; Q8N884; inhibition, % at 12.5 µM; 0.081% of 290,000 active; recombinant h-cGAS, ATP depletion, Kinase-Glo luminescence
Target sequence (Q8N884 whole entry, looked up): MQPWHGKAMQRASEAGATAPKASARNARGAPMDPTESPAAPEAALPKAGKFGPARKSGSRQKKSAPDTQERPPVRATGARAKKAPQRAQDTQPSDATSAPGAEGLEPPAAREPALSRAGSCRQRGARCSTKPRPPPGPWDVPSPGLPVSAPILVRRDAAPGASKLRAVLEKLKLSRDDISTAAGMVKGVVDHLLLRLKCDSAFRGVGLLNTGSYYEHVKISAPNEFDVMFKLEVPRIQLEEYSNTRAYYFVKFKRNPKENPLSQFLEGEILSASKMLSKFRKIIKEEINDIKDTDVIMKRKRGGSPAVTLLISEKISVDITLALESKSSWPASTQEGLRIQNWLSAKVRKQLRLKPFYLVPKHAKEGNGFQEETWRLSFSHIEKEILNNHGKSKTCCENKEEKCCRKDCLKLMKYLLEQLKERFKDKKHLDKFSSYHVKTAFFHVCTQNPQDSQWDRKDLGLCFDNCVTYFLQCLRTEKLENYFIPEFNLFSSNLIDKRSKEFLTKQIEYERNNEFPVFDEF
Large screens that a line does not name were inactive; ! = not confirmed by another sample. Unless noted, no stated cut-off is given here; in the data, active means inhibition above about 40%; inactive means the rest.

c1ccc(COC2CCCN(Cc3ccncc3)C2)nc1 (configuration not stated)	none (no result: mcGAS inh)
O=C1Nc2ccccc2C1C=NN1CCOCC1 (configuration not stated)	NPYLR7 agonist 51
Cc1cc(C)n2ncc(CN(Cc3c(C)nn(C)c3C)C3CC3)c2n1	none (no result: mcGAS inh)
CN(Cc1ccc(Br)o1)Cc1nc(C(C)(C)C)no1	none (no result: mcGAS inh)
COc1ccc(OC)c(CCNc2nc3cnc(-c4ccc(Cl)cc4)cc3n2C)c1	NPYLR7 agonist 83
Cc1ccc(-n2nc(-c3cccs3)cc2C(=O)O)cc1	none (no result: mcGAS inh)
CCN1CCN(c2ccc(C(=O)C=Cc3ccc(O)c(OC)c3)cc2F)CC1	NPYLR7 agonist 93 (no result: mcGAS inh)
CCOC(=O)c1sc(N)c(C(N)=O)c1C	none (no result: mcGAS inh)
COc1ccc(CN(CCc2c[nH]c3ccccc23)C(=O)CN(CC(C)C)C(=O)/C=C/c2ccccc2)cc1OC	none
CCCCCCCCCCCCOS(=O)(=O)O	none (no result: mcGAS inh)
COc1cc2c(C#N)c(N(CCO)CCO)nc(N)c2c(N)n1	hcGAS inh 56
CC(=O)c1cccc(NS(=O)(=O)c2cc(C(=O)Nc3ccccc3C)ccc2C)c1	none
O=C(NCCN1CCCCC1)c1ccc(CSc2nc(Cl)cc(N3CCCC3)n2)cc1	none
CC(C)c1ccc(CNC(C)c2ccc3c(c2)OCCO3)cc1 (configuration not stated)	none (no result: mcGAS inh)
Nc1c(S(=O)(=O)O)cc(Nc2ccc(Nc3nc(Cl)nc(Nc4ccc(S(=O)(=O)O)cc4)n3)c(S(=O)(=O)O)c2)c2c1C(=O)c1ccccc1C2=O	mcGAS inh 67
Cc1ccc(N2C(=O)NC(=O)/C(=C\c3cccs3)C2=O)cc1	NPYLR7 agonist 65
O=C(CCSc1ccc(F)c(F)c1)N1CCN(S(=O)(=O)c2ccccc2)CC1	none
CNc1nc2cnc(-c3ccc(OC)c(OC)c3)cc2n1Cc1ccccc1	none
COc1cc(C2Nc3ccccc3-c3nnc(SC)nc3O2)cc(Br)c1OC (configuration not stated)	none
COc1ccc(OCCN(C)Cc2cc(=O)oc3cc(C)c(C)cc23)cc1	none
CNC(=O)COc1cccc(CNC(=O)NCC2CC2C)c1 (configuration not stated)	none
Cc1c(Cl)cccc1N=Nc1c(-c2ccccc2)[nH]n(-c2nc(-c3ccccc3)cs2)c1=O	hcGAS inh 53
c1csc(-c2cnc3ccc(-c4ccncc4)nn23)c1	none
O=C(CCl)N1CCN(c2cccc(Cl)c2)CC1	mcGAS inh 70
CCOc1cc(C=CC(=O)c2ccc3c(c2)OCCO3)cc(Br)c1OCC	none
COc1ccc(/C=C2\Oc3c(ccc4c3CN(CC3CCCO3)CO4)C2=O)cc1OC (configuration not stated)	NPYLR7 agonist 87.9
COc1ccc(-c2nnc(C[C@@H]3C[C@@H](C(C)C)[C@H](CNc4ccccn4)C=C3C)o2)cc1	none
CN(C)C(N)=NCCC[C@H](N)C(=O)O	none
COc1cc(C=NNC(=O)c2ccccc2O)cc(Br)c1O	none (no result: mcGAS inh)
Nc1nc2nc(Br)[nH]c2c(=O)[nH]1	hcGAS inh 52
Cc1cc(C)cc(N2C(=O)CSC2c2ccc(NC(=O)CCl)cc2)c1 (configuration not stated)	none
COc1cc(C)c(NC(=O)Cc2c(C)nn(C)c2C)cc1OC	none (no result: mcGAS inh)
Cn1nnc2c(N3CCN(C(=O)COc4cccc5c4OC(C)(C)C5)CC3)ncnc21	none (no result: mcGAS inh)
O=C(NC1CC1)C1CCCN(C2CCN(c3noc(-c4ccccc4)n3)CC2)C1 (configuration not stated)	none (no result: mcGAS inh)
CC(=O)Nc1c(-c2cc(C)cc(C)c2)nc2cc(C)ccn12	none
Cc1ccc([N+](=O)[O-])cc1S(=O)(=O)N1CCCC1c1ccc2c(c1)OCCCO2 (configuration not stated)	none
C=c1c(C#N)c2[nH]c(N)c(C#N)c(C)c-2/c1=C\c1ccc(O)cc1	mcGAS inh 71
COc1cc(/C=C2\Oc3c(ccc4c3CN(CC3CCCO3)CO4)C2=O)cc(OC)c1OC (configuration not stated)	NPYLR7 agonist 74.1
COc1ccc(-c2csc(NC(=O)CN3CC(C)CC(C)C3)n2)c(OC)c1 (configuration not stated)	none (no result: mcGAS inh)
O=C(CC(c1cccc([N+](=O)[O-])c1)c1c[nH]c2ccccc12)N1CCN(c2ccccc2F)CC1 (configuration not stated)	none
Clc1ccc2c(N3CCCNCC3)ccnc2c1	none
CC(C)OC(=O)C(C(=O)C(F)(F)F)c1cc(NS(=O)(=O)c2ccccc2)ccc1O (configuration not stated)	none (no result: mcGAS inh)
O=C(Cc1ccc2c(c1)CCC2)NCC1CCN(c2ccccc2)C1 (configuration not stated)	NPYLR7 agonist 49.1
COCC1CN(C2CCC2)CC12CCN(C(=O)C1(c3ccccc3)CC1)CC2 (configuration not stated)	none (no result: NPYLR7 agonist)
COC(=O)N1CCC(NC(=O)NCCOc2ccc3c(c2)CCC3)CC1	none (no result: mcGAS inh)
Cc1cncc(C(=O)N2CCC3(CCNC(=O)CC3)CC2)c1	none (no result: mcGAS inh)
Cc1cccc(NC(=O)CSc2nnc(CNC(=O)c3cc(Br)ccc3Cl)n2-c2ccccc2)c1	none (no result: mcGAS inh)
CNN=Cc1cc(Br)cc(Br)c1O	none
Cc1ccc(C2(c3noc(COc4cccnc4N)n3)CCCC2)cc1	none
NC(=O)c1cc(-c2ccccc2)sc1NC(=O)CCl	mcGAS inh 81
COc1ccc(/C=C2\Oc3c(ccc4c3CN(CC3CCCO3)CO4)C2=O)cc1 (configuration not stated)	NPYLR7 agonist 63.7
O=[N+]([O-])c1cccc(C(Nc2nc3c(s2)CCCC3)c2ccc3cccnc3c2O)c1 (configuration not stated)	hcGAS inh 42
Cc1ccc2nc(C)c(C(=O)N3CCN(C(C#N)c4ccc(F)cc4)CC3)cc2c1 (configuration not stated)	none (no result: mcGAS inh)
Cc1nc2cccc(C)n2c(=O)c1NC(=O)c1ccc(-c2ccccc2)cc1	none (no result: mcGAS inh)
COCCN1C(=O)CC(N2CCC(c3nc4ccccc4o3)CC2)C1=O (configuration not stated)	none
CCN1/C(=C/C2=CC(=O)CC(C)(C)C2)Sc2ccccc21	NPYLR7 agonist 60 (no result: mcGAS inh)
CC1=C(C(=O)OCC(C)C)C(c2ccccc2[N+](=O)[O-])NC(=O)N1C (configuration not stated)	none
CC(C)N(C)Cc1nnnn1CC(=O)NCC1(C)COC1	none (no result: NPYLR7 agonist)
Nc1nc(Cl)nc2c1ncn2[C@@H]1O[C@H](COP(=O)(O)OP(=O)(O)OP(=O)(O)O)[C@H](O)C1O (some centres not stated)	NPYLR7 agonist 129
CCOc1ccc(/C=C2N=C(/C=C/c3ccccc3)OC/2=O)cc1	NPYLR7 agonist 66 (no result: mcGAS inh)
COC(=O)c1nc2n(n1)-c1ccccc1S(=O)(=O)N2	hcGAS inh 57 (no result: mcGAS inh)
O=C(c1ccc(F)cc1)N1CCSC1c1cccc(Oc2ccccc2)c1 (configuration not stated)	none
CCCCNC(=O)N(Cc1ccc(OS(=O)(=O)c2ccc(F)cc2)cc1)Cc1ccco1	none
CN(C)Cc1c2ccccc2cc2ccccc12	none (no result: mcGAS inh)
CCCOc1ccc(C=O)c(O)c1	none (no result: mcGAS inh)
